About 8,800 targets were measured; listed, in parts, are those with a hit and a random draw of the rest. About 0.5% of all pairs of compound and target were hits.
compound: CNc1nc(-c2ccc3c(N)n[nH]c3c2)cc(N2C[C@@H](C(=O)NC3CCCCC3)CC[C@H]2C)n1; test: log2 fold change, soluble protein after heating vs DMSO (PISA); higher = thermal stabilisation; K562 lysate, 10 uM; active = over 0.2 and 3.5 SD of the protein, either way, in both replicates (recomputed)
Procedure, shortened: (§1)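 Quantification was by TMTpro 16plex LC-MS/MS with equalised channel sums, applied to the supernatant after 21,000xg for 90 min. Samples were crude K562 extract at 1 mg/mL protein in PBS pH 7.4 with 1 mM MgCl2, treated with 10 μM compound for 30 min, heated for 3 min across 48°C-58°C, pooled and brought to 0.5% NP-40 at 4°C. Values are log-two fold changes in thermal stability relative to solvent controls, from duplicates.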

Chain of UniProt P28288 (P28288 whole entry, looked up): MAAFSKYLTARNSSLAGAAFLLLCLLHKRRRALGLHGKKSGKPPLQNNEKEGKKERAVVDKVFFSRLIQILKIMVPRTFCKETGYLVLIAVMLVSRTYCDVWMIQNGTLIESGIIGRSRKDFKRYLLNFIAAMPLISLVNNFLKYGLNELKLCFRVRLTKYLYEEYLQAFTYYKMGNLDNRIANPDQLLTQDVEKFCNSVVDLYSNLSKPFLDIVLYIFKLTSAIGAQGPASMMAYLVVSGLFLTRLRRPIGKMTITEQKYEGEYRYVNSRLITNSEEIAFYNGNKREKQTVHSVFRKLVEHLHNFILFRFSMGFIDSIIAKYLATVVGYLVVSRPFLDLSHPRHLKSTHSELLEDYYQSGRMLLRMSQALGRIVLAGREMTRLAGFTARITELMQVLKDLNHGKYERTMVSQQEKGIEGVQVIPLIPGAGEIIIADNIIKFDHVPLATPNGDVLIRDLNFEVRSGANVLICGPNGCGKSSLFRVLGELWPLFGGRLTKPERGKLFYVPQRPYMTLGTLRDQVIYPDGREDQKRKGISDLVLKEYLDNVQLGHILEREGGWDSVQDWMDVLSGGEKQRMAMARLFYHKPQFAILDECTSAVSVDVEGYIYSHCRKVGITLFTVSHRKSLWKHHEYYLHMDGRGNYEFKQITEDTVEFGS
Chain of UniProt Q9Y303 (Q9Y303 whole entry, looked up): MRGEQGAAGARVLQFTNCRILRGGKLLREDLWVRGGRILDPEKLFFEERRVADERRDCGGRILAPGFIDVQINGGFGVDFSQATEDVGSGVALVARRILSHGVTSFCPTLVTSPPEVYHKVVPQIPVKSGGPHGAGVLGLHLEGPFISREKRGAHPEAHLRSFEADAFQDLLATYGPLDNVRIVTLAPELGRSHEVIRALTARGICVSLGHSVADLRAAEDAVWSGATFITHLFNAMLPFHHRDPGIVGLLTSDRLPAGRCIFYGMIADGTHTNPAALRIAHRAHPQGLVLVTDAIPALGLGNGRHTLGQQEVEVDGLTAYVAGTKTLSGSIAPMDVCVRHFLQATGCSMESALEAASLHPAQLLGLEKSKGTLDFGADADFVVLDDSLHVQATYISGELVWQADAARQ
Chain of UniProt O60488 (O60488 whole entry, looked up): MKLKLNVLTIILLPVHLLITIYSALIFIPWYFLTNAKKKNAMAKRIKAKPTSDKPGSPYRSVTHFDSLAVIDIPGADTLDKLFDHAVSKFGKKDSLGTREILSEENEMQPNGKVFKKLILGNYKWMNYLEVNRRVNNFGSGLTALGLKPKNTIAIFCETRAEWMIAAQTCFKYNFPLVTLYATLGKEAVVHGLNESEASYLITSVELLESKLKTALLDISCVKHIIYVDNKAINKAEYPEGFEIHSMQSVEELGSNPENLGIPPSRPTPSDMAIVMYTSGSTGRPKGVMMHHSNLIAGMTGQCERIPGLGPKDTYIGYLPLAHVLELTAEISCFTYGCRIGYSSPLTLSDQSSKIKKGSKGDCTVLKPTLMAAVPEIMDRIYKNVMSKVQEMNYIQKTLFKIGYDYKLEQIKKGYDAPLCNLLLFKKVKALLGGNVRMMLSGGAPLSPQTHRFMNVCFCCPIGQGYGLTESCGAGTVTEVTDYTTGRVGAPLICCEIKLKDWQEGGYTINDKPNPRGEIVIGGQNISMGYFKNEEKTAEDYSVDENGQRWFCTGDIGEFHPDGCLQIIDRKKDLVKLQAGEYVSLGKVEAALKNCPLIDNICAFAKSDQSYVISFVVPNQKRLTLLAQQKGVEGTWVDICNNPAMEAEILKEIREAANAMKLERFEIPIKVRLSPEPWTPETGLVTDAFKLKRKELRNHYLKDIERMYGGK
Chain of UniProt P17707 (P17707 whole entry, looked up): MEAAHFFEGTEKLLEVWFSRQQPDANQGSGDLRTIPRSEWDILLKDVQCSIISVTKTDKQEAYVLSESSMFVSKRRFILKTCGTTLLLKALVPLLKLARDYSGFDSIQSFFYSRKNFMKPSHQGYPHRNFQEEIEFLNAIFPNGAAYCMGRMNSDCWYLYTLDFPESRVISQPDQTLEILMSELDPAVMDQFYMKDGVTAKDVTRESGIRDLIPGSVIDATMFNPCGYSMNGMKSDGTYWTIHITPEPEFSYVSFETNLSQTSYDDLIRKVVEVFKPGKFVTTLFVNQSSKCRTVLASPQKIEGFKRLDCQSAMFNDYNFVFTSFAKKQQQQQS
Chain of UniProt P39687 (P39687 whole entry, looked up): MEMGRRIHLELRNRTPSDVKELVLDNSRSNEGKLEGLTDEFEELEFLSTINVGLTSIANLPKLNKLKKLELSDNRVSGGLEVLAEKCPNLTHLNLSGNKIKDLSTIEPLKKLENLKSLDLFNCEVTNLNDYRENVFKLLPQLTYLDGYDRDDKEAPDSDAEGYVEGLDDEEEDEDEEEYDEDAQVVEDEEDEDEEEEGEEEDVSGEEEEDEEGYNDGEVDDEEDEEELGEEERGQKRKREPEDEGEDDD
Chain of UniProt Q9UG63 (Q9UG63 whole entry, looked up): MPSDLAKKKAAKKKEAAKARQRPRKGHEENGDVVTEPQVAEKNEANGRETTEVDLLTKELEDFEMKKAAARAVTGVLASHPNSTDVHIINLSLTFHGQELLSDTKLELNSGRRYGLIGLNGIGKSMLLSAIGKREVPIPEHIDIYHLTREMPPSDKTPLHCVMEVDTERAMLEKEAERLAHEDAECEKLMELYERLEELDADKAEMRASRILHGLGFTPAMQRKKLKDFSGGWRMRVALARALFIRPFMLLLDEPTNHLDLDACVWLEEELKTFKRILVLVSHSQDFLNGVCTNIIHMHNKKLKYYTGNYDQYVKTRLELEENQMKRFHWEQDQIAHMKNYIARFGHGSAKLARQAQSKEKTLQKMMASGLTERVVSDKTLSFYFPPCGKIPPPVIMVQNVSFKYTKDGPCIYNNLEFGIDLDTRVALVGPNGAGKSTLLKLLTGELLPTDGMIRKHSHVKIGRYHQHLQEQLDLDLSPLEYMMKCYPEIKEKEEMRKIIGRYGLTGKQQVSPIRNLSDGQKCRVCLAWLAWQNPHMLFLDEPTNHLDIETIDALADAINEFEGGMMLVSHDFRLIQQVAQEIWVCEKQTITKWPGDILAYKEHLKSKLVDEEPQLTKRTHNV
Chain of UniProt Q9BVK2 (Q9BVK2 whole entry, looked up): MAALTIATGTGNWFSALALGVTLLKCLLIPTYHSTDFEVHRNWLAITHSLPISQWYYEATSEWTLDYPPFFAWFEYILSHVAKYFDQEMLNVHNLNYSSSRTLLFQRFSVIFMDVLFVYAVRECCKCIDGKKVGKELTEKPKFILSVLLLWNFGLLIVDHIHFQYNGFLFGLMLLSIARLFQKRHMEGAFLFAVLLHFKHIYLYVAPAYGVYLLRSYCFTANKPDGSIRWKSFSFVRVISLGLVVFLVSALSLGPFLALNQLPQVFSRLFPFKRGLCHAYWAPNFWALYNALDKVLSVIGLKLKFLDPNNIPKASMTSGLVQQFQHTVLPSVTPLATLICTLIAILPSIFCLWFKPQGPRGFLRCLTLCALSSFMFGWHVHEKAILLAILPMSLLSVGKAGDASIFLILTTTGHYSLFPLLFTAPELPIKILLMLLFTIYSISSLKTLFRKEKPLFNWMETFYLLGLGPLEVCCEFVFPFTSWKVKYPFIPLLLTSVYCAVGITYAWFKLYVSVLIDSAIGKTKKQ
Chain of UniProt Q13155 (Q13155 whole entry, looked up): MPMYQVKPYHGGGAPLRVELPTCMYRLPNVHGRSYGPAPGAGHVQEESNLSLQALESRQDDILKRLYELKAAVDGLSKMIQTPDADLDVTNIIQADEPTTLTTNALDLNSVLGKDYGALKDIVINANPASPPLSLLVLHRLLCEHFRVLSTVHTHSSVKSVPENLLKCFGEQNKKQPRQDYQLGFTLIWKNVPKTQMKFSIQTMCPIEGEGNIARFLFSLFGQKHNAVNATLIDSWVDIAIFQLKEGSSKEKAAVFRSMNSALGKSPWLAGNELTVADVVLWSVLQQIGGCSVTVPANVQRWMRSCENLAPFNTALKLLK
Chain of UniProt Q8IZP0 (Q8IZP0 whole entry, looked up): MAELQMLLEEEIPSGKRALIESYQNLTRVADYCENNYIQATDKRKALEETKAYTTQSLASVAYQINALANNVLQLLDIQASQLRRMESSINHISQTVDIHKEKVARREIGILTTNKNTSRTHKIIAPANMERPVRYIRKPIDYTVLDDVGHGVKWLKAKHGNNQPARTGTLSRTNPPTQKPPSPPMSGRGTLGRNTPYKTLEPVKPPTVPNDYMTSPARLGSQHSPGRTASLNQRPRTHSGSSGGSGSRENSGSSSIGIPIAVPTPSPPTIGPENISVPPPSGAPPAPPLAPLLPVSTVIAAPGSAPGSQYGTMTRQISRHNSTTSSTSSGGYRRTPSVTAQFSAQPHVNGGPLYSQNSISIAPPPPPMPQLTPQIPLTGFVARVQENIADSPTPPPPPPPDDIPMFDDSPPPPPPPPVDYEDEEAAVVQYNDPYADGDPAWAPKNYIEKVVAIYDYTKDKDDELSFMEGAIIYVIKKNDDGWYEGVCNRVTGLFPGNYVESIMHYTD
Chain of UniProt P16219 (P16219 whole entry, looked up): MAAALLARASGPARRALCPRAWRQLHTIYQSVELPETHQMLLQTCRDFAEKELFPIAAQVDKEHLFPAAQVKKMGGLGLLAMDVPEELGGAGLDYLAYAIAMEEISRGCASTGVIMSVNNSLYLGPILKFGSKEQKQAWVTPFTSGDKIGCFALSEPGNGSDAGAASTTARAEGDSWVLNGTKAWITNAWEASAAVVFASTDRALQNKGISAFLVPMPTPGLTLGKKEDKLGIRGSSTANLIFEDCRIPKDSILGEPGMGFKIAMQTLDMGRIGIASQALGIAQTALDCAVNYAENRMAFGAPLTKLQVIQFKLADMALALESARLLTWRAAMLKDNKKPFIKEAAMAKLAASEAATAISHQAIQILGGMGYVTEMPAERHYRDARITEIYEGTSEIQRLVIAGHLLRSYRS
Chain of UniProt P40616 (P40616 whole entry, looked up): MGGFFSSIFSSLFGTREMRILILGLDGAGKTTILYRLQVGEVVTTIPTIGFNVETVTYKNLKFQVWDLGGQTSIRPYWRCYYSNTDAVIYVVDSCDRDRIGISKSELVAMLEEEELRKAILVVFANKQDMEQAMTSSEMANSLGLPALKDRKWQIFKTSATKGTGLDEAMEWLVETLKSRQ

log2 fold change, inactive:
APAF1 (UniProt O14727) 0.008
ASCC2 (UniProt Q9H1I8) -0.003
AP1G2 (UniProt O75843) 0.036
ANLN (UniProt Q9NQW6) 0.011
ABCD3 (UniProt P28288) -0.048
ACLY (UniProt P53396) 0.01
AKT2 (UniProt P31751) -0.064
AIMP2 (UniProt Q13155) -0.007
ACIN1 isoform 5 (UniProt Q9UKV3) 0.053
ANP32E (UniProt Q9BTT0) 0.056
ACADS (UniProt P16219) 0.014
ANXA2 isoform 2 (UniProt P07355) -0.026
AMDHD2 isoform 3 (UniProt Q9Y303) 0.018
ACSL4 (UniProt O60488) -0.034
AKR1C3 (UniProt P42330) -0.211
ANP32A (UniProt P39687) -0.056
AFF4 (UniProt Q9UHB7) 0.018
ARL1 (UniProt P40616) 0.088
ARHGAP25 isoform 4 (UniProt P42331) 0.054
AK4 (UniProt P27144) 0.009
AIFM2 (UniProt Q9BRQ8) 0.099
AK1 (UniProt P00568) -0.007
ABI1 isoform 9 (UniProt Q8IZP0) 0.025
APOB (UniProt P04114) 0.264
AKR1B1 (UniProt P15121) -0.072
AGTPBP1 (UniProt Q9UPW5) -0.001
ABCF2 isoform 2 (UniProt Q9UG63) 0.005
ARFGAP1 (UniProt Q8N6T3) 0.025
AMD1 (UniProt P17707) 0.008
AGPAT1 (UniProt Q99943) -0.033
ASB6 (UniProt Q9NWX5) 0.099
AGL (UniProt P35573) -0.002
ALDH5A1 isoform 2 (UniProt P51649) -0.02
AKR1C2 (UniProt P52895) -0.151
ALG8 (UniProt Q9BVK2) -0.012
ARMC6 (UniProt Q6NXE6) -0.103

compound: COC(=O)N[C@@H](C)CNc1nccc(-c2cn(C(C)C)nc2-c2cc(Cl)cc(NS(C)(=O)=O)c2F)n1 [encorafenib]; test: as above
Procedure, shortened: as §1

log2 fold change, inactive:
APAF1 (UniProt O14727) -0.017
ASCC2 (UniProt Q9H1I8) 0.007
AP1G2 (UniProt O75843) -0.03
ANLN (UniProt Q9NQW6) 0.036
ABCD3 (UniProt P28288) 0.028
ACLY (UniProt P53396) -0.043
AKT2 (UniProt P31751) 0.028
AIMP2 (UniProt Q13155) -0.02
ACIN1 isoform 5 (UniProt Q9UKV3) -0.004
ANP32E (UniProt Q9BTT0) -0.037
ACADS (UniProt P16219) -0.034
ANXA2 isoform 2 (UniProt P07355) -0.03
AMDHD2 isoform 3 (UniProt Q9Y303) -0.028
ACSL4 (UniProt O60488) 0.003
AKR1C3 (UniProt P42330) -0.026
ANP32A (UniProt P39687) -0.024
AFF4 (UniProt Q9UHB7) 0.011
ARL1 (UniProt P40616) 0.111
ARHGAP25 isoform 4 (UniProt P42331) -0.009
AK4 (UniProt P27144) 0.006
AIFM2 (UniProt Q9BRQ8) 0.024
AK1 (UniProt P00568) -0.036
ABI1 isoform 9 (UniProt Q8IZP0) 0.003
APOB (UniProt P04114) -0.008
AKR1B1 (UniProt P15121) 0.019
AGTPBP1 (UniProt Q9UPW5) -0.014
ABCF2 isoform 2 (UniProt Q9UG63) -0.005
ARFGAP1 (UniProt Q8N6T3) 0.355
AMD1 (UniProt P17707) -0.08
AGPAT1 (UniProt Q99943) 0.075
ASB6 (UniProt Q9NWX5) -0.1
AGL (UniProt P35573) 0.008
ALDH5A1 isoform 2 (UniProt P51649) -0.028
AKR1C2 (UniProt P52895) -0.012
ALG8 (UniProt Q9BVK2) 0.04
ARMC6 (UniProt Q6NXE6) 0.037
